This is a sample that favours compounds with a hit; in the whole collection about 4.7% have one here.
PABP1 MLLE inh: inhibitors of microRNA-mediated deadenylation, human PABP1 MLLE binding | P11940 | GST-MLLE / FITC-PAM2 fluorescence polarization | inhibition, % at 20 µM | hit rate 0.36% among 360,000; in the data active = inhibition above about 35%, passing the limit was not always enough
SUMO HTRF inh: blocks human SUMOylation mediated by UBC9 | HTRF SUMOylation assay, SAE1/SAE2 + UBC9, in vitro | inhibition, % at 35 µM | hit rate 0.36% among 290,000 | AID 2006; in the data active = inhibition above about 50%, passing the limit was not always enough; inconclusive = no clear call, values can overlap the other calls
Target sequence (P63279 whole entry, looked up): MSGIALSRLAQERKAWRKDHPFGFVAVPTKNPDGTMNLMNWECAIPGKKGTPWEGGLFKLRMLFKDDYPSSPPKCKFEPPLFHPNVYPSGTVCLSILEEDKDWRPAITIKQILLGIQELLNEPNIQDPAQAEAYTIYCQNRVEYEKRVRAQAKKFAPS
PABP FP inh: PABP-poly(A) binding inhibition | P11940 | inhibition, % at 35 µM | PABP-poly(A) RNA binding, fluorescence polarization | hit rate 1% among 290,000;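 also: calls also rest on retests at 20 µM and on dose response follow-up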
Efflux pump mplx: inhibitors of Candida antifungal efflux pumps expressed in yeast; hit rate 0.44% among 330,000; S. cerevisiae Candida pump triplex, Nile Red efflux; AID 485275; inhibition, % at 10 µM;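 active = plate passing quality check with inhibition over a set limit, or well fluorescence over plate mean plus 4 SD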;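 also: Nile Red retained in pooled yeast measured as flow cytometry median fluorescence; higher means more Nile Red kept so more efflux inhibition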
eIF4H inh: inhibitors of RNA binding by human eIF4H; Q15056; eIF4H fluorescence polarization binding assay; inhibition, % at 35 µM; hit rate 0.94% among 290,000;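 also: calls also rest on retests at 20 µM and on dose response follow-up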
ALR inh: blocks human ALR sulfhydryl oxidase activity | P55789 | purified ALR, DTT oxidation, H2O2 HRP-luminol luminescence | AID 485317 | inhibition, % (test concentration not listed) | hit rate 3.8% among 290,000;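 active = mean replicate inhibition above about 79%, with every replicate also reaching it, limit read from the data; inconclusive = only one of the two criteria met; inactive = mean below limit and not every replicate reaching it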
Numbers stand for hits; n = inactive; u = inconclusive; x = no result given; + = active, no number. Unless noted, no rule for the calls is given here.

SMILES	PABP1 MLLE inh	SUMO HTRF inh	PABP FP inh	Efflux pump mplx	eIF4H inh	ALR inh
CCOC(=O)/C=C(\C)Sc1cc(=O)oc2ccccc12	n	n	n	n	n	n
N#C/C(=N\Nc1ccc(Cl)c(Cl)c1)C(=O)C1CC1	n	n	n	n	n	n
CC(=O)Nc1ccc(S(=O)(=O)Nc2nc3ccccc3nc2Nc2ccc(O)c(C(=O)O)c2)cc1	n	n	n	n	n	99
O=C(c1ccc(OCCN2CCCCC2)cc1)c1c(-c2ccc(O)cc2)sc2cc(O)ccc12	n	x	x	n	x	90.9
CC(C)COc1ccc(C(=O)CCN2CCCCC2)cc1	n	n	n	n	n	n
Cc1ccc(N2C(=O)CC(NNC(=O)c3cccc(S(=O)(=O)N4CCCC4)c3)C2=O)cc1 (stereo not given)	n	n	n	n	n	95
Cc1cccc(-n2cc(-c3ccccc3)[nH]c2=S)c1	n	n	n	n	n	77.0
Cc1ccc(N2C(=S)NC3c4cc(Cl)ccc4OC2(C)C3C(=O)N(C)C)cc1 (stereo not given)	44.0	n	n	n	n	n
CC1CC2=C(C(=O)O1)C(c1ccccc1)Nc1ccccc1N2 (stereo not given)	n	n	n	n	n	98
CCOC(=O)c1[nH]c(C)c(C(=O)N2CCOCC2)c1C	n	n	n	n	n	n
Cc1cc(-c2nnc(SCC(=O)NC3CCCC3)o2)no1	n	n	n	n	n	n
c1ccc2c3c([nH]c2c1)C(C1CCCCC1)N(Cc1ncc[nH]1)CC3 (stereo not given)	n	n	n	n	n	98.1
CCN(CC)C(=O)c1cccc(NC(=O)c2ccccc2OCc2c(C)noc2C)c1	n	x	x	n	x	n
CC1CCN(C(=O)CSc2nc(C3CC3)nc3ccccc23)CC1	n	n	n	n	n	x
Cc1cc(C)nc(OC(=O)c2ccc(Cl)cc2Cl)n1	x	n	n	n	n	97.7
CCOC(=O)c1ccc(NC(=O)C2CCCN(S(=O)(=O)c3cnc[nH]3)C2)cc1 (stereo not given)	n	n	n	n	n	95
OC1CCN(Cc2cccc(Oc3ccccc3)c2)CC1	n	n	n	n	n	98
O=C1OCCC1Sc1nc2cc(Cl)ccc2s1 (stereo not given)	n	n	n	n	n	n
Nn1c(SCC(=O)Nc2ccc(OC(F)F)cc2)nnc(Cc2ccccc2)c1=O	n	x	x	n	x	98
Nc1c(/C=C2/C=CC(=O)C(O)=C2)c(=O)nc2sc(CC(=O)N3CCCC3)nn12	n	n	22	n	55	99
O=C1C=C(O)c2c(O)cc(O)c(O)c2C1=O	n	x	x	n	x	97.9
NS(=O)(=O)c1ccc(NC(=O)CSc2nnc3n2CCCCC3)cc1	n	x	x	n	x	x
Cc1ccc(-n2c(O)c(C=Nc3ccccc3-c3n[nH]c(=S)[nH]c3=O)c3ccccc3c2=O)c(C)c1	n	53	n	n	n	n
O=C(CNc1cc(S(=O)(=O)N2CCOCC2)ccc1N1CCCC1)Nc1ccc(Cl)cc1	n	x	x	x	x	x
Cc1[nH]nc(-c2ccc(O)cc2O)c1-c1nc2ccccc2s1	n	n	n	n	n	87
SMILES	PABP1 MLLE inh	SUMO HTRF inh	PABP FP inh	Efflux pump mplx	eIF4H inh	ALR inh
N#Cc1cccc(NC(=O)c2cc(C3CCCCN3C(=O)c3ccc4c(c3)CCO4)on2)c1 (stereo not given)	n	x	x	x	x	x
COC(=O)c1c(N)sc2c1CC(C)(C)OC2	n	n	n	n	n	98.1
CC1CCN(c2nc3c(c(=O)[nH]c(=O)n3C)n2CC(C)CSc2nnnn2-c2ccccc2)CC1 (stereo not given)	n	n	69	n	n	n
CCN(C(=O)CSc1n[nH]c(-c2ccc(OC)cc2)n1)c1c(N)n(Cc2ccccc2)c(=O)[nH]c1=O	n	x	x	x	x	x
O=C(CSc1nccc(=O)[nH]1)NC1CCCCCCC1	n	x	x	n	x	n
O=c1[nH]nnc2cc(Cl)ccc12	n	x	x	x	x	x
COc1ccc(NCc2ccc3c(c2)OCO3)cc1Cl	n	n	n	n	n	97
O=C(COC(=O)c1cncc(Br)c1)NCc1ccccc1	n	n	n	n	n	n
O=C(Nc1ccc(N2CCCCC2)cc1)c1cccnc1	n	n	n	n	n	98
C=CCOc1ccc(CNCc2cccnc2)cc1OCC	n	n	n	n	n	94.4
O=c1cc(CCl)nc2sc3ccccc3n12	n	n	u	n	n	x
COc1ccc(/C=C2\SC(=O)N(CCCC(=O)Nc3ccc(C(=O)O)cc3)C2=O)cc1OC	n	n	n	n	n	x
O=C(O)CN1C(=O)/C(=C\c2cc([N+](=O)[O-])ccc2OCc2ccccc2Cl)SC1=S	n	n	71	n	45	u
O=C(c1ccco1)N1CCN(C2CN(C3CCCCC3)S(=O)(=O)C2)CC1 (stereo not given)	n	x	x	x	x	x
CSc1cccc(NC(=O)c2ccc(NC3=NC4CS(=O)(=O)CC4S3)cc2)c1 (stereo not given)	n	n	n	n	n	99
COc1ccc(CN=Cc2[nH]c3ccc(Br)c(Cl)c3c2O)cc1	n	n	n	n	n	n
COc1ccc([C@@H]2[C@@H](C(=O)C(C)(C)C)N3N=Cc4ccccc4[C@@H]3C23C(=O)OC(C)(C)OC3=O)cc1OC	n	n	n	n	n	n
O=C(Cn1c(=O)oc2cc(S(=O)(=O)N3CCc4ccccc43)ccc21)N1CCCCC1	n	n	n	n	n	88
COc1ccccc1NC(=O)CSC1=NC(=O)C(NC(C)=O)C(=O)N1 (stereo not given)	n	n	n	n	n	x
Cc1ccc(-c2sc(-c3cccnc3)nc2CC(=O)O)cc1	n	n	n	n	n	99.0
COc1ccccc1NC(=O)CSc1nc(N)c(C#N)cc1C#N	n	n	n	n	87	n
CCOc1ccc(NC(=S)NC(=O)c2c(Cl)c(C)nn2C)c([N+](=O)[O-])c1	40.4	n	n	n	n	x
Nc1nc(Sc2c([N+](=O)[O-])cc(C(F)(F)F)cc2[N+](=O)[O-])n[nH]1	39.5	n	n	n	n	x
Cc1cc(Cl)ccc1C(O)c1ncc(-c2ccc(C(F)(F)F)cc2)[nH]1 (stereo not given)	n	x	x	x	x	x
COC(=O)c1nn(-c2ccc(OC)cc2)c(=O)cc1NN	n	n	n	n	+	n
COc1ccc(CCN2C(=O)NC(NC(C)=O)(C(F)(F)F)C2=O)cc1OC (stereo not given)	n	n	83	n	n	n
Cc1ccc(C(=O)n2nc(-c3ccccc3)nc2NCc2ccco2)cc1	n	n	n	n	n	n
O=C(Nc1ccccc1)c1cc(C2COCCN2C(=O)CCCc2ccccc2)on1 (stereo not given)	n	x	x	x	x	x
COc1ccc(C(=O)NNC(=O)C(=O)NC2CCCCC2)cc1	n	n	n	n	n	n
Cc1csc(NC(=O)CSc2nnc(-c3cc(C)on3)o2)n1	n	n	n	n	n	94

From PubChem BioAssay
